C8 TRAIL sens – caspase-8 TRAIL sensitization; inhibition (viability loss, TRAIL sensitization), % at 10 µM; AID 624354; 1% of 360,000 active; NB7+C8 cells + TRAIL, ATPlite viability luminescence;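 active = compounds causing at least 50% loss of cell viability in the single-dose screen, relative to plate controls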
HSP90 refold inh – inhibitors of HSP90 luciferase refolding in rabbit reticulocyte lysate. inhibition, % at 5.6 µM. luciferase refolding luminescence, 3 h. AID 1789. 0.91% of 290,000 active;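 active = inhibition above the screen-wide mean plus 3 SD, computed separately per campaign, cut at about 16% in these data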;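 also: 0% = DMSO wells and 100% = 60 µM geldanamycin wells; inhibitors lower the luminescence because luciferase stays unfolded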
aSyn 5UTR inh – MLPCN primary screen, SNCA 5' untranslated region. alpha-synuclein 5'UTR reporter, inhibitor activity. inhibition, % (tested at 7.5 µM). 0.82% of 300,000 active; in the data active = inhibition above about 60%;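 also: H4 neuroglioblastoma cells stably carrying SNCA 5'UTR luciferase fusion; 0% = DMSO wells and 100% = positive control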
TWEAK Fn14 block – TWEAK-Fn14 signaling inhibition. TWEAK-stimulated Fn14 reporter cells, luciferase luminescence, 8 h. inhibition, % at 10 µM. 2% of 360,000 active. AID 1159606; in the data active = inhibition above about 50%
HIF-2a block – inhibitors of HIF-2a; 786-0 RCC cells HIF-2a reporter, luciferase luminescence, overnight; inhibition, % at 18.8 µM; 0.72% of 360,000 active; AID 624352;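 active = inhibition of the luminescence signal of 40% or more relative to plate controls, in a single-dose primary screen at 18.75 µM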
TROY signal inh – inhibitors of TROY-dependent NF-kB signaling; Q293 LMP1-TROYcd NF-kB luciferase reporter, 4 h; inhibition, % at 10 µM; 0.98% of 360,000 active; AID 1347056;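 active = compounds whose plate-normalised and pattern-corrected inhibition of the luciferase reporter signal at the single screening dose is 50% or more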
Mdm2 MdmX conf – Mdm2/MdmX (human) interaction inhibition, confirmed | shares compounds with HIF-2a block | SaOS-2 split-luciferase Mdm2/MdmX complementation, luminescence | inhibition, % at 8 µM | 99% of 740 active;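 active = mean inhibition of the luminescence signal across two replicates at or above 26 percent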
Target sequence (O15151 whole entry, looked up): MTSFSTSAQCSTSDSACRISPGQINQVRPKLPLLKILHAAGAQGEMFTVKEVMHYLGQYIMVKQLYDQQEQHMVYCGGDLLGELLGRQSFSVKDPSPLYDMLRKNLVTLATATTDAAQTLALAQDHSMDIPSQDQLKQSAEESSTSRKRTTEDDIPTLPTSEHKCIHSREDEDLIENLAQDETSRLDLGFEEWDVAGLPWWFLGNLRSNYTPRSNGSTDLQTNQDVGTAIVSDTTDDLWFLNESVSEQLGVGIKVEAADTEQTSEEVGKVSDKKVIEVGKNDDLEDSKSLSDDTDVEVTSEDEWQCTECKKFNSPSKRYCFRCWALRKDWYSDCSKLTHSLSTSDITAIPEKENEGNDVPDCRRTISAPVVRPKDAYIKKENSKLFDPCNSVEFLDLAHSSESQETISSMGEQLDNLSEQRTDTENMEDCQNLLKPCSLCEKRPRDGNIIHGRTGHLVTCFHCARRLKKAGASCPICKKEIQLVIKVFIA
Target sequence (Q00987 whole entry, looked up): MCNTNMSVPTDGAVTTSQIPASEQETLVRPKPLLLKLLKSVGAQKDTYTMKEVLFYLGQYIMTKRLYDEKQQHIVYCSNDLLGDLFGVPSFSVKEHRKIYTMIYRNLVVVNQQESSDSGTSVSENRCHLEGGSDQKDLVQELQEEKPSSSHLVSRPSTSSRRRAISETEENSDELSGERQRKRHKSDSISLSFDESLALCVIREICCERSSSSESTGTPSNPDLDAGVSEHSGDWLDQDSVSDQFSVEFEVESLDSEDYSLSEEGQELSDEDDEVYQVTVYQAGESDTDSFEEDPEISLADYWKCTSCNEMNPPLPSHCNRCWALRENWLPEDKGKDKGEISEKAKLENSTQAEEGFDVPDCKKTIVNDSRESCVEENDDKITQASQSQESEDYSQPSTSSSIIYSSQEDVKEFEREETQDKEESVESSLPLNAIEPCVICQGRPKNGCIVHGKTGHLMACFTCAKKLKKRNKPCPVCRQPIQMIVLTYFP
HIF-2a conf – confirmation of HIF-2a inhibitors; 786-0 RCC cells, HIF-2a luciferase reporter luminescence, overnight; inhibition, % at 18.8 µM; shares compounds with HIF-2a block; 56% of 1,800 active;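 active = mean inhibition across four replicates of at least 40 percent at the single tested concentration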
HIF-1a cs – inhibits HIF-1a reporter, a counter-screen for HIF-2a inhibitors | 72% of 1,800 active | MiaPaCa-2 HIF-1a luciferase reporter, desferoxamine, overnight | inhibition, % at 18.8 µM | shares compounds with HIF-2a block;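 active = mean inhibition of the reporter signal across four replicates at the single tested dose of 50% or more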
Active calls of the source: *; nt = no result shown. Most compounds without a hit are left out; they make up all but 3.9% or so of the library.

SMILES | C8 TRAIL sens | HSP90 refold inh | aSyn 5UTR inh | TWEAK Fn14 block | HIF-2a block | TROY signal inh | HIF-2a conf | HIF-1a cs | others
COc1ccc(OCC(O)CNCCOc2ccccc2OC)c(C(C)(C)C)c1 (stereo not drawn) | 22.6 | -3.1 | 27.4 | 15.6 | 25.9 | 0.5 | nt | nt
CC(C)(C)c1nc(SCC(=O)Nc2nc3c(s2)CCCC3)c2ccccc2n1 | 25.9 | 0.9 | 40.7 | -46.1 | -5.2 | 18.7 | nt | nt | Mdm2 MdmX conf=100.7*
O=[N+]([O-])c1ccc(NN=Cc2cccc3ccccc23)nc1 | -2.0 | nt | nt | -39.3 | -72.4 | -37.7 | nt | nt
CNC(=O)c1c(NC(=O)c2ccc(S(=O)(=O)N(C)c3ccccc3)cc2)sc2c1CCN(C(C)C)C2 | nt | 5.4 | 5.6 | nt | nt | nt | nt | nt
Cc1cccc(C(O)c2ncc(-c3ccc(Cl)cc3)[nH]2)c1C (stereo not drawn) | -13.1 | nt | nt | -15.6 | 13.2 | 7.9 | nt | nt
Cc1ccc(N=CC=C2OC(C)(C)C(C)(C)O2)c(C)c1 | 21.9 | 2.3 | -19.5 | 10.2 | 13.7 | 1.4 | nt | nt
O=C(NCc1ccccc1)c1c(Cl)nc(Cl)c(Cl)c1Cl | 93.5* | -4.0 | 99.2* | 92.7* | 37.0 | 65.7* | nt | nt | Mdm2 MdmX conf=103.2*
COC(=O)CSc1nnc(-c2sc3ccccc3c2Cl)o1 | 14.4 | 6.0 | 22.3 | 63.6* | 90.5* | 34.9 | 95.2* | 69.0*
Cc1cc(C)n(CCNC(=O)[C@H]2O[C@@H](n3ccc(N)nc3=O)[C@H](O)[C@@H]2O)n1 | 19.4 | nt | nt | 4.6 | 19.5 | 8.8 | nt | nt
CCOC(=O)c1sc(NC(=O)c2cc(-c3ccc(C)cc3)nc3ccccc23)c(C#N)c1C | 46.6 | -1.0 | -6.5 | 61.9* | -7.9 | 48.5 | nt | nt | Mdm2 MdmX conf=97.2*
COC(=O)c1sccc1NC(=O)c1cc(-c2cc(C)ccc2C)nc2ccccc12 | 1.4 | -2.4 | 22.6 | 32.2 | -5.9 | 6.5 | nt | nt
Oc1ccccc1CNc1ccc(Br)cn1 | 18.2 | -4.2 | -300.0 | 89.5* | -214.1 | -39.6 | nt | nt | Mdm2 MdmX conf=31.5*
NC(c1csc(Nc2nncc3ccccc23)n1)C1CCCCC1 (stereo not drawn) | 23.7 | nt | nt | 19.7 | 68.3* | 8.8 | -6.1 | 106.5*
Cc1ccc(S(=O)(=O)NC(=O)N2CCCC2)cc1 | -2.3 | nt | nt | 7.9 | -0.1 | -0.8 | nt | nt
Cc1ccc(CC(=O)Nc2ccc(Cl)cn2)cc1 | 2.6 | -1.6 | -101.1 | 1.8 | -189.8 | -20.6 | nt | nt
COC(=O)Cn1ccc(-c2ccc(Cl)cc2)c(C#N)c1=O | 0.9 | -0.9 | 1.8 | 2.0 | 57.4* | 5.5 | 4.4 | 1.6
O=C(NCc1ccccc1)OC1CC2CC1[C@H]1CCCCN1C2=O (stereo partly drawn) | -9.1 | nt | nt | 8.0 | -1.1 | -5.3 | nt | nt
O=C(/C=C/c1ccc(F)cc1)c1ccccc1Br | 12.0 | 2.9 | -27.1 | 63.2* | 59.1* | 1.0 | 43.1* | 105.8*
CCN1CCN(C(=S)c2ccc(-c3ccccc3)cc2)CC1 | -0.8 | 1.6 | 65.8* | 68.9* | 80.0* | 5.5 | 95.2* | 77.6*
CC(=O)c1ccc(NC(=O)c2noc3c2CCC3)cc1 | 39.3 | 21.3* | 71.5* | 94.5* | 49.0* | 54.0* | 72.4* | 60.5*
COc1ccc2nc(SCC(=O)NC(C)C)[nH]c2c1 | -7.2 | 0.0 | -17.3 | -10.9 | -5.6 | -25.3 | nt | nt
O=C(O)c1c(NC(=O)N2CCOCC2)sc2c1CCCC2 | -4.2 | 0.4 | -13.1 | 9.2 | 54.9* | 2.3 | -12.2 | 0.7
OCC1CCCN(C(=S)Nc2ccc(Oc3ccccc3)cc2)C1 (stereo not drawn) | 5.8 | -0.6 | -135.2 | -14.6 | -153.6 | 10.4 | nt | nt
CCN(CC)C(=O)C(c1ccccc1)S(=O)(=O)N1CCOCC1 (stereo not drawn) | 4.4 | nt | nt | -2.9 | -3.0 | 0.3 | nt | nt
CNc1ccc(Br)cc(C(=O)/C=C/c2cc(OC)ccc2OC)c1=O | -12.4 | 4.3 | -28.7 | 6.7 | 43.1* | -22.4 | 95.3* | 88.2*
SMILES | C8 TRAIL sens | HSP90 refold inh | aSyn 5UTR inh | TWEAK Fn14 block | HIF-2a block | TROY signal inh | HIF-2a conf | HIF-1a cs | others
O=C(N/N=C/c1sc(N2CCOCC2)nc1-c1ccccc1)c1cccc(S(=O)(=O)N2CCCC2)c1 | 13.9 | 0.2 | 98.9* | 51.0* | 32.3 | 9.9 | nt | nt | Mdm2 MdmX conf=80.0*
Cc1cc(N2CCN(c3ccc([N+](=O)[O-])c4cccnc34)CC2)c2ccccc2n1 | 27.7 | -4.9 | 83.7* | -9.4 | 32.0 | 15.8 | nt | nt | Mdm2 MdmX conf=102.2*
Cc1cccnc1C1=NOC(Cc2ccccc2)C(=O)N1Cc1ccccc1F (stereo not drawn) | 1.6 | nt | nt | -0.9 | 9.4 | -3.7 | nt | nt
O=C(NC(c1ccccc1)c1c(O)ccc2ccccc12)c1ccccc1Cl (stereo not drawn) | 10.6 | -1.1 | 9.9 | 20.6 | -15.5 | 15.8 | nt | nt
COc1cc2nc(Nc3ccc(F)cc3)nc(N)c2cc1OC | 8.8 | 0.8 | -130.6 | -5.9 | -42.9 | 2.1 | nt | nt
O=C(NCc1ccccc1Cl)[C@H]1CCCN1C(=O)[C@H]1CCCN1C(=O)c1ccc(Cl)cc1 | -5.2 | nt | nt | 18.7 | 6.6 | 2.2 | nt | nt
Cc1ccc(C2=NN(C(=O)CCl)C(c3ccco3)C2)o1 (stereo not drawn) | 91.6* | -1.5 | -22.1 | 55.0* | 11.2 | -1.6 | nt | nt | Mdm2 MdmX conf=103.0*
CCn1c(C)c(C2=CCN(S(=O)(=O)c3ccccc3)CC2)c2ccccc21 | -2.1 | -2.1 | 8.7 | 22.1 | 0.9 | 2.0 | nt | nt
O=C(/C=C/c1ccc2c(c1)OCO2)NCCS(=O)(=O)N1CCN(c2ccccc2)CC1 | 2.7 | nt | nt | -11.1 | -31.0 | -27.7 | nt | nt
CCOc1cc(/C=N/N=C(N)N)ccc1OCc1ccc(Cl)cc1 | 86.6* | -0.5 | -32.2 | 10.2 | 97.5* | -14.2 | -11.2 | 107.0*
Cc1nc2cc(-c3cccc(F)c3)nn2c(C)c1CCC(=O)NC(C)c1ccc2c(c1)OCCO2 (stereo not drawn) | 1.0 | -3.1 | 28.9 | -5.6 | 45.8* | -10.8 | 72.2* | 42.1
COCCn1c(SCC(=O)c2ccc3c(c2)OCCO3)nnc1-c1ccoc1C | 4.9 | -0.2 | -0.6 | 9.8 | -4.7 | 14.7 | nt | nt

From PubChem BioAssay
